Calls of active or inactive are those of the source.
assay: changes in parasitized red cell lysis, either direction – P. falciparum Indochina, OD700, 3 h, PSAC antagonist project, primary screen (AID 1156); settings: P. falciparum-infected erythrocytes, osmotic lysis, higher = more signal, called active from +8 up or from −8 down

| Compound | z-score |
| --- | --- |
| CC1CC/C=C\[C@H]2OC34C=CCN(C(C)C)C(=O)[C@H]3N(C(C)CO)C(=O)[C@@H]4C2C(=O)O1 (some centres undefined) | 1.06 (inactive) |
| [N-]=[N+]=NCc1ccccc1C[C@]1(C(=O)N2CCCCC2)COC(c2ccc(OCCCO)cc2)=N1 | 4.13 (inactive) |
| O=C1NC(=O)C2C1C=CC(C(O)c1ccc(F)cc1)N2Nc1ccc(Cl)cc1Cl (centres undefined) | -0.695 (inactive) |
| O=C(NCC(F)(F)F)[C@@H]1c2ccccc2C(=O)N(Cc2cc(C(F)(F)F)cc(C(F)(F)F)c2)[C@H]1c1ccc(CO)cc1 | 0.473 (inactive) |
| C=CCNC(=O)[C@H]1[C@@H]2C(=O)O[C@@H](c3ccccc3)[C@@H](c3ccccc3)N2[C@@H](c2ccc(O)cc2)[C@]12C(=O)N(C(=O)OCCOC)c1ccc(C#Cc3ccc(OC)cc3)cc12 | -0.829 (inactive) |
| COCCOC(=O)N1C(=O)[C@@]2(c3cc(C#CCNC(N)=O)ccc31)[C@H](C(N)=O)[C@H]1C(=O)O[C@H](c3ccccc3)[C@H](c3ccccc3)N1[C@@H]2c1ccc(O)cc1 | -1.12 (inactive) |
| CC(C)(C)OC(=O)CC[C@@]1(C(N)=O)N=C(c2ccc(OCCCO)cc2)O[C@@H]1c1ccccc1CN=[N+]=[N-] | -1.49 (inactive) |
| COC(=O)[C@@]1(Cc2ccc(F)cc2)[C@H]2c3cc(C(=O)N(C)C)n(CCF)c3C[C@H]2CN1C(=O)c1ccccc1 | -1.04 (inactive) |
| COc1ccc(C(=O)Nc2cccc(CN3C(=O)[C@]4(O[C@H](CC(=O)N(CCO)Cc5ccccc5)[C@@H]([Si](C)(C)c5ccc(OC)cc5)[C@@H]4C)c4ccccc43)c2)cc1 | 0.0064 (inactive) |
| [N-]=[N+]=NCc1ccccc1C[C@@]1(C(=O)NCCN2CCOCC2)N=C(c2ccc(OCCCO)cc2)O[C@@H]1c1ccccc1 | 1.44 (inactive) |
| COC(=O)C1(CC(C)C)C=C2C(=C(C)C(=O)C2C)CN1 (centres undefined) | 0.396 (inactive) |
| COC(=O)C(CC#Cc1ccc2c(c1)[C@]1(C(=O)N2)[C@H](c2ccc(OCCO)cc2)N2[C@H](c3ccccc3)[C@H](c3ccccc3)OC(=O)[C@H]2[C@@H]1C(N)=O)C(=O)OC | -0.623 (inactive) |
| CCCN1C(=O)[C@@]2(c3ccc([N+](=O)[O-])cc3)CC(=O)N(C3CCCCC3)[C@@H]2c2ccc(CO)cc21 | -0.203 (inactive) |
| C=CCNC(=O)[C@H]1[C@@H]2C(=O)O[C@@H](c3ccccc3)[C@@H](c3ccccc3)N2[C@@H](c2ccc(OCCO)cc2)[C@]12C(=O)N(C(=O)OCCOC)c1ccc(C#CCC(C(=O)OC)C(=O)OC)cc12 | 0.743 (inactive) |
| C=CCOC(=O)[C@H]1[C@@H]2C(=O)O[C@@H](c3ccccc3)[C@@H](c3ccccc3)N2[C@@H](c2ccc(OCCOC(=O)[C@H]3C[C@H]4C(=O)NCC(=O)N4[C@H]3c3ccc(O)cc3)cc2)[C@]12C(=O)Nc1ccccc12 | 2.3 (inactive) |
| COc1ccc(C(=O)Nc2ccc(CN3C(=O)[C@@]4(O[C@@H](CC(=O)N(CCO)Cc5ccccc5)[C@H]([Si](C)(C)c5ccc(OC)cc5)[C@H]4C)c4ccccc43)cc2)cc1 | 0.467 (inactive) |
| CCOC(=O)C1=CCC(c2ccncc2)N(S(=O)(=O)c2ccc(C)cc2)C1 (centres undefined) | 0.488 (inactive) |
| O=C1O[C@H](c2ccccc2)[C@H](c2ccccc2)N2[C@H]1[C@@H](C(=O)O)[C@]1(C(=O)Nc3ccc(C#CC4(O)CCCCCC4)cc31)[C@H]2c1ccccc1OCCO | -14.7 (active) |
| O=C1O[C@H](c2ccccc2)[C@H](c2ccccc2)N2[C@H]1[C@@H](C(=O)O)[C@]1(C(=O)Nc3ccccc31)[C@H]2c1ccc(OCCO)cc1 | -0.776 (inactive) |
| CCCCCCc1nc(-c2ccc(OC)nc2)c(C)c2c1[Si](C(C)C)(C(C)C)OC2 | 0.974 (inactive) |
| COC(=O)Cn1c(C(=O)N(C)C)cc2c1C[C@H]1CN(C(=O)c3ccccc3)[C@@](Cc3ccccc3)(C(=O)OC)[C@@H]21 | -0.486 (inactive) |
| COc1ccc([Si](C)(C)[C@H]2[C@H](CC(=O)N3CCC[C@H]3CO)O[C@@]3(C(=O)N(C)c4ccccc43)[C@@H]2C)cc1 | -0.0347 (inactive) |
| C=CC[C@H](OC(=O)Nc1ccc(SC)cc1)c1ccc(O)c(F)c1 | 1.45 (inactive) |
| Cc1ccc(S(=O)(=O)N2[C@@H](c3ccccc3)C(C(=O)O)=CC[C@H]2c2ccc(F)cc2)cc1 | 1.1 (inactive) |

Source: PubChem BioAssay
